Test results from PubChem BioAssay.
Results with a measured potency or affinity are listed apart. Values without a mark were called inactive. The rule behind the calls is not given here.

Assay: HepG2 cell cytotoxicity, dose response, cytotoxicity control, plate reader, cherry-pick, antagonist series (AID 743416);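 note: 0% = neutral control wells and -100% = positive control wells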
Details: series mostly up to 26 µM; activity change, negative = cytotoxicity: at the top concentration

| SMILES | activity change, negative = cytotoxicity |
| --- | --- |
| COc1ccccc1N(Cc1ccccc1)S(=O)(=O)c1cccc(C(=O)Nc2cc(C)ccn2)c1 | -2.36% |
| COc1ccc(Nc2ncc(F)c(N3CCOCC3)n2)cc1 | -9.75% |
| C[C@H](CO)N1C[C@H](C)[C@H](CN(C)S(=O)(=O)c2ccc(C(F)(F)F)cc2)OCc2ccccc2-c2c(n(C)c3ccccc23)C1=O | -43% |
| Cc1ccc(S(=O)(=O)N(C)C[C@H]2Oc3c(cccc3N(C)C)C(=O)N([C@@H](C)CO)C[C@@H]2C)cc1 | 9.89% |
| CCOc1ccc(-c2ccc(SCC)nn2)cc1 | 2.84% |
| Cc1cccc(-c2ccc([C@H]3[C@@H](CO)N4CCCCN(C(=O)c5ccncc5)C[C@@H]34)cc2)c1 | -1.09% |
| COc1cc(SC)ccc1C(=O)Nc1nc(C)cs1 | 5.63% |
| C[C@H](CO)N1C[C@H](C)[C@H](CN(C)C(=O)Nc2cccc3ccccc23)OCCCC[C@H](C)Oc2ccc(NC(=O)c3ccccc3)cc2C1=O | -24.7% |
| O=C(Nc1ccc(-c2nc3cccnc3s2)cc1)C1CCCO1 (centres undefined) | -1.84% |
| Nc1nccc(-c2cc(-c3ccc(Cl)cc3Cl)no2)n1 | -15.6% |
| CCc1cc(-c2ccc3c(c2)COc2c4ccccc4nn2-3)on1 | -3.23% |
| CSc1nnc(NC(=O)c2ccc3c(c2)OCO3)s1 | -8.43% |
| COCC(=O)N1CCCCN2[C@H](CO)[C@H](c3ccc(-c4cccc(C)c4)cc3)[C@@H]2C1 | -7.42% |
| Cc1cc(C(=O)CSc2nnc3ccccn23)c(C)n1-c1ccccc1 | -6.55% |
| CN(C)c1cccc(C(=O)Nc2nc3ccccc3[nH]2)c1 | -25.3% |
| O=C(Nc1ccc(Cl)cc1Cl)c1ccc2c(c1)OCCO2 | -0.349% |
| O=C(Nc1ccc(Cl)cc1)Nc1ccccc1C(=O)O | -9.12% |
| COc1ccc(-c2cn3cc(C)ccc3n2)cc1F | -3.65% |
| CCCCNc1c(-c2cccc(-c3cc(C(C)=O)cs3)c2)nc2ccc(C)cn12 | 6.59% |
| Nc1ccc(-c2nc3ccc(N)cc3s2)cc1 | -15.1% |

| SMILES | activity change, negative = cytotoxicity |
| --- | --- |
| Clc1ccc(-c2cc(-c3ccccn3)on2)c(Cl)c1 | -5.66% |
| Cc1ccc(C)c(S(=O)(=O)N(C(=O)c2ccncc2)c2ccc(OC(=O)c3ccncc3)cc2)c1 | -5.33% |
| CN(C)S(=O)(=O)c1cccc(NC(=O)COc2ccccc2C(=O)Nc2ccccc2)c1 | -2.23% |
| COCCn1c(C)cc(C(=O)CSc2nnc3ccccn23)c1C | 3.49% |
| O=C(Nc1ccc(Cl)cc1)Nc1cccc(C(=O)O)c1 | 5.5% |
| CCOc1ccc(-n2cc(-c3ccccc3)c3c(N4CCOCC4)ncnc32)cc1 | -0.305% |
| COc1ccc(-n2ncc3c(N(C)C4CCCCC4)ncnc32)cc1 | -5.47% |
| CCCCc1ccc(NC(=O)c2cnccn2)cc1 | 4.4% |
| C[C@H](CO)N1C[C@H](C)[C@H](CN(C)C(=O)Nc2cccc3ccccc23)OCCCC[C@H](C)Oc2ccc(NC(=O)CCC(F)(F)F)cc2C1=O | -24.7% |
| O=C(c1ccccc1)N1CCSc2sccc2C1=O | -4.22% |
| N#C[C@@H]1[C@H](c2ccc(C#CC3CCCCC3)cc2)[C@@H](CO)N1C(=O)c1cccc(F)c1 | -11.4% [at 23.5 µM] |
| CCOc1ccc(-c2cnc3ccccc3n2)cc1 | 3.49% |
| C[C@H](CO)N1C[C@H](C)[C@H](CN(C)C(=O)Nc2ccccc2)OCCCC[C@H](C)Oc2ccc(NC(=O)Nc3ccc4c(c3)OCO4)cc2C1=O | 0.253% |
| O=C(Cc1ccncc1)NCC[C@H]1CC[C@H](NC(=O)C2CCCC2)[C@H](CO)O1 | 4.24% |
| COc1ccc(S(=O)(=O)Nc2ccc3c(c2)C(=O)N([C@@H](C)CO)C[C@@H](C)[C@H](CN(C)C(=O)Nc2cccc4ccccc24)OCCCC[C@H](C)O3)cc1 | 3.69% |
| Cc1ccc(S(=O)(=O)Nc2ccc3c(c2)CC(=O)N([C@H](C)CO)C[C@H](C)[C@H](CN(C)Cc2ccc(Cl)c(Cl)c2)O3)cc1 | -10.5% [at 23.5 µM] |
| O=C(O)c1cccc(COc2ccc(CO)cc2Cl)c1 | -0.748% |
| Cc1ccnc(NC(=O)CCC(=O)c2cccs2)c1 | -2.27% |
| CC(C)CCNC(=O)C(c1ccc(O)cc1)N(Cc1cccs1)C(=O)C1COc2ccccc2O1 (centres undefined) | -10.9% |
